Records with an inconclusive call do not appear. Activity calls are given as the source filed them. Calls follow the shape of the dose curve; as a rule, active = well fitted inhibition curve with a large enough effect; inconclusive = small, poorly fitted or top-dose-only effect; inactive = flat fitted curve, though single readings scatter.
Key:
Test in all cases: qHTS profiling for inhibitors of Plasmodium falciparum proliferation (AID 504749); also: nearly all actives have a fitted effect of over 60% in size
Conditions in all cases: P. falciparum in erythrocytes, SYBR Green DNA, 72 h; series mostly up to 28.7 µM
[1] = system: CP252
How it was run: (§1)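 Quantitative HTS: compounds pinned into medium, infected erythrocytes added (0.3% parasitemia, 2.5% hematocrit), 72 h culture at 37 C under 5% CO2. Saponin/Triton lysis with SYBR Green I, overnight RT, then fluorescence read.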

[2] = system: CP256
How it was run: as §1

[3] = system: CP260
How it was run: as §1

[4] = system: CP262
How it was run: as §1

[5] = system: CP265
How it was run: as §1

[6] = system: CP266
How it was run: as §1

[7] = system: CP268
How it was run: as §1

[8] = system: CP269
How it was run: as §1

[9] = system: CP286
How it was run: as §1

[10] = system: CP291
How it was run: as §1

[11] = system: CP297
How it was run: as §1

[12] = system: CP305
How it was run: as §1

[13] = system: CP315
How it was run: as §1

[14] = system: CP325
How it was run: as §1

[15] = system: CP329
How it was run: as §1

[16] = system: CP335
How it was run: as §1

[17] = system: DFO2036
How it was run: as §1

[18] = system: DIV14
How it was run: as §1

[19] = system: DIV30
How it was run: as §1

[20] = system: Dd2
How it was run: as §1

[21] = system: ECU
How it was run: as §1

[22] = system: FAB9
How it was run: as §1

[23] = system: GB4
How it was run: as §1

[24] = system: HB3
How it was run: as §1

[25] = system: JCK
How it was run: as §1

[26] = system: N140
How it was run: as §1

[27] = system: P93_24
How it was run: as §1

[28] = system: P94_40
How it was run: as §1

[29] = system: PAD
How it was run: as §1

[30] = system: PC15
How it was run: as §1

[31] = system: PC26
How it was run: as §1

[32] = system: PC49
How it was run: as §1

[33] = system: SC27B
How it was run: as §1

[34] = system: TAB109
How it was run: as §1

[35] = system: TAB113
How it was run: as §1

[36] = system: TAB165
How it was run: as §1

Measured: Potency

CCN(CC)CCO[C@H]1CC[C@@]2(C)C(=CC[C@@H]3[C@H]2CC[C@]2(C)C(=O)CC[C@H]32)C1
inactive: [1] | [2] | [3] | [4] | [5] | [6] | [7] | [8] | [9] | [10] | [11] | [12] | [13] | [14] | [15] | [16] | [17] | [18] | [19] | [20] | [21] | [22] | [23] | [24] | [25] | [26] | [27] | [28] | [29] | [30] | [31] | [32] | [33] | [34] | [35] | [36]

— PubChem BioAssay (NCATS)
